From PubChem BioAssay AID1159580 (chemical genetic matrix, 2015)
In all, about 5,500 compounds went through this assay and about 2,000 (36%) were called active. Roughly 18% stayed inconclusive and do not appear here. No stated cut-off is given here; in the data, active means normalized growth mostly below about 0.91 (no sharp cut-off); inconclusive means no clear call, values can overlap the other calls; inactive means mostly above about 0.92. The list shows a part of the results.

Experiment: chemical genetic growth profiling, strain panel (AID 1159580);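 further: tested at 20 µM; growth read once vehicle control cultures reached saturation at 30 °C; 1 = growth at the plate median or of vehicle wells; lower values mean less growth of the strain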
Details: S. cerevisiae deletion strains, growth OD
[1] = locus YAL040C, strain CLN3, active compounds read low
[2] = locus YCL061C, strain MRC1 (second series), active compounds read low
[3] = locus YER002W, strain NOP16, active compounds read low
[4] = locus YMR263W, strain SAP30, active compounds read low
[5] = locus YNL153C, strain GIM3, active compounds read low
[6] = locus YNL175C, strain NOP13, active compounds read low
[7] = locus YNL197C, strain WHI3, active compounds read low
[8] = locus YNL224C, strain SQS1, active compounds read low
[9] = locus YOR083W, strain WHI5 (second series), active compounds read low

Measured: normalized growth

CCCC1O[C@@H]2C[C@H]3[C@@H]4CCC5=CC(=O)C=C[C@]5(C)[C@H]4[C@@H](O)C[C@]3(C)[C@]2(C(=O)CO)O1 (stereo partly drawn)
inactive: [1] 1.06 | [2] 0.998 | [3] 1.01 | locus YGR078C, strain PAC10, active compounds read low 1.02 | [4] 1 | [5] 0.982 | [6] 0.994 | [7] 0.974 | [8] 1.01 | [9] 0.992

CN1CCC2(CCN3CCc4c(oc5ccccc45)C3C2)N(C)C1=O (stereo not drawn)
inactive: locus YAL013W, strain DEP1, active compounds read low 1.02 | [1] 1 | [2] 1 | locus YDR150W, strain NUM1, active compounds read low 0.996 | locus YDR363W, strain ESC2, active compounds read low 1.02 | [3] 1.01 | [4] 1 | [5] 1 | [6] 1 | [7] 1.01 | [8] 1.01 | [9] 1.02 | locus YPL055C, strain LGE1, active compounds read low 1
